These results are taken from PubChem BioAssay (NCI).

The panel holds about 79,000 compounds, 15% with a hit somewhere; the sample as a whole holds those more often. Unmarked numbers belong to inactive results. Active and inactive are the calls of the source. No stated cut-off is given here; in the data, active means growth inhibition above about 70%; inactive means the rest.

A short description of test [1]: NCI Yeast Anticancer Drug Screen. Data for the rad50 strain (AID 155).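 Further: 0% = growth of vehicle-only cultures of the same strain.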 The following applies: S. cerevisiae rad50 strain growth inhibition, hits give high values. A digest of the protocol: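 Inhibition values express reduced yeast growth in compound-treated cultures relative to vehicle-treated controls.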
Test [2] in a line: NCI Yeast Anticancer Drug Screen. Data for the mec2-1 strain (AID 157). The following applies: S. cerevisiae mec2-1 strain, hits give high values. The method in brief: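 Readout is yeast growth inhibition, normalised to vehicle-treated controls, in the mec2-1 strain exposed to compound.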
Test [3] is described as follows: NCI Yeast Anticancer Drug Screen. Data for the sgs1 mgt1 strain (AID 161).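 Further: 0% = growth of cultures given vehicle only.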 The following applies: S. cerevisiae sgs1 mgt1 strain, hits give high values. A digest of the protocol:
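Growth of a repair-deficient yeast mutant was monitored after compound treatment and expressed as inhibition relative to vehicle-treated cultures.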

Test [4] can be described thus: NCI Yeast Anticancer Drug Screen. Data for the cln2 rad14 strain (AID 165).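 Further: 0% = growth equal to vehicle treated cultures.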 The following applies: S. cerevisiae cln2 rad14 strain, hits give high values. A digest of the protocol: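 Relative to vehicle controls, growth inhibition of compound-treated cln2 rad14 yeast was recorded.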
A short description of test [5]: NCI Yeast Anticancer Drug Screen. Data for the bub3 strain (AID 167). The following applies: S. cerevisiae bub3 mutant strain, hits give high values. The method in brief: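 Steps: expose the mutant yeast strain to compound; grow alongside vehicle-treated cultures; measure growth; express inhibition against the vehicle cultures.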
Test [6] in a line: NCI Yeast Anticancer Drug Screen. Data for the mlh1 rad18 strain (AID 175). The following applies: S. cerevisiae mlh1 rad18 strain growth inhibition, hits give high values. The method in brief: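 Test agents were incubated with a yeast strain of defined genotype (DNA damage repair defect). Inhibition of growth was derived by comparison with vehicle-exposed cultures.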
The mark [7] stands for this setting: at 5.0 µM (retest, dose inferred, filed as 0.5).
The mark [8] stands for this setting: at 50.0 µM (retest, dose inferred, filed as 5.0).

Turning to `CCCCS.[Hg]`, the growth inhibition is 99% (active) in test [1] (setting [7]); 94% (active) in test [1] (setting [8]); 98.9% (active) in test [1] (at 50.0 µM); 99% (active) in test [2] (setting [7]); 96% (active) in test [2] (setting [8]); 99% (active) in test [2] (at 50.0 µM). Also, the growth inhibition in test [3] (setting [7]) was 99% (active); in test [3] (setting [8]), 94% (active); in test [3] (at 50.0 µM) it was 99.1% (active); in test [4] (setting [7]), 97% (active); in test [4] (setting [8]), 93% (active); in test [4] (at 50.0 µM), 98.7% (active). Also, the growth inhibition was 99% (active) in test [5] (setting [7]); 93% (active) in test [5] (setting [8]); 98.8% (active) in test [5] (at 50.0 µM); 99% (active) in test [6] (setting [7]); 94% (active) in test [6] (setting [8]); 99.2% (active) in test [6] (at 50.0 µM).
In the case of `CC(C(=O)C1CCCCC1)[n+]1ccccc1` (stereo not given), the growth inhibition is 1% in test [1] (setting [7]); -2% in test [1] (setting [8]); -1.2% in test [1] (at 50.0 µM); 1% in test [2] (setting [7]); 1% in test [2] (setting [8]); 1.3% in test [2] (at 50.0 µM). For the same compound, the growth inhibition in test [3] (setting [7]) was 0%; in test [3] (setting [8]), -2%; in test [3] (at 50.0 µM) it was -2.3%; in test [4] (setting [7]), 9%; in test [4] (setting [8]) it was -2%; in test [4] (at 50.0 µM), 48.5%. Besides, the growth inhibition in test [5] (setting [7]) was 3%; in test [5] (setting [8]), 1%; in test [5] (at 50.0 µM), 11.2%; in test [6] (setting [7]), -4%; in test [6] (setting [8]), -6%; in test [6] (at 50.0 µM), -5.85%.
Turning to `CCCCCCCCCCCCN1CC1`, the growth inhibition is -26% in test [1] (setting [7]); 26% in test [1] (setting [8]); 91% (active) in test [1] (at 50.0 µM); -38% in test [2] (setting [7]); -7% in test [2] (setting [8]); 68% in test [2] (at 50.0 µM). The growth inhibition in test [3] (setting [7]) was -10%; in test [3] (setting [8]) it was 47%; in test [3] (at 50.0 µM), 58.5%; in test [4] (setting [7]), -23%; in test [4] (setting [8]), -2%; in test [4] (at 50.0 µM), 59.5%. Further, the growth inhibition was 1% in test [5] (setting [7]); 44% in test [5] (setting [8]); 82% (active) in test [5] (at 50.0 µM); -70% in test [6] (setting [7]); -17% in test [6] (setting [8]); 67.1% in test [6] (at 50.0 µM).
On to `O=C(CCCC(=O)NNC(=O)Nc1cccc(S(=O)(=O)F)c1)NNC(=O)Nc1cccc(S(=O)(=O)F)c1`, for which the growth inhibition in test [1] (setting [7]) was 1%; in test [1] (setting [8]), 3%; in test [1] (at 50.0 µM), 73.2% (active); in test [2] (setting [7]) it was 11%; in test [2] (setting [8]), 20%; in test [2] (at 50.0 µM) it was 72.3% (active). In addition, the growth inhibition in test [3] (setting [7]) was 3%; in test [3] (setting [8]), -19%; in test [3] (at 50.0 µM), 80% (active); in test [4] (setting [7]) it was -8%; in test [4] (setting [8]), -8%; in test [4] (at 50.0 µM), 52.7%. Besides, the growth inhibition was -6% in test [5] (setting [7]); -1% in test [5] (setting [8]); 84.3% (active) in test [5] (at 50.0 µM); 9% in test [6] (setting [7]); 33% in test [6] (setting [8]); 72.8% (active) in test [6] (at 50.0 µM).
As to `CN(C)CC1CC2C3CC=C4CC(O)CCC4(C)C3CCC2(C)C1=O` (stereo not given), the growth inhibition in test [1] (setting [7]) was -9%; in test [1] (setting [8]), 78% (active); in test [1] (at 50.0 µM), 88% (active); in test [2] (setting [7]), -1%; in test [2] (setting [8]), 85% (active); in test [2] (at 50.0 µM), 37.4%. In addition, the growth inhibition is -5% in test [3] (setting [7]); 86% (active) in test [3] (setting [8]); 92.2% (active) in test [3] (at 50.0 µM); 4% in test [4] (setting [7]); 64% in test [4] (setting [8]); 29.1% in test [4] (at 50.0 µM). For the same compound, the growth inhibition is -23% in test [5] (setting [7]); 90% (active) in test [5] (setting [8]); 79% (active) in test [5] (at 50.0 µM); -12% in test [6] (setting [7]); 91% (active) in test [6] (setting [8]); 92.5% (active) in test [6] (at 50.0 µM).
With `COC1C(C)OC(OC2CC(C)(O)Cc3cc4c(c(O)c32)C(=O)c2c(O)cc3c(c2C4=O)OC2OC3(C)C(O)C(N(C)C)C2O)C(OC)C1(C)OC` (stereo not given), the growth inhibition in test [1] (setting [7]) was 69%; in test [1] (setting [8]) it was 96% (active); in test [1] (at 50.0 µM), 89.5% (active); in test [2] (setting [7]), 75% (active); in test [2] (setting [8]), 99% (active); in test [2] (at 50.0 µM), 93% (active). Also, the growth inhibition was 76% (active) in test [3] (setting [7]); 97% (active) in test [3] (setting [8]); 91% (active) in test [3] (at 50.0 µM); 58% in test [4] (setting [7]); 91% (active) in test [4] (setting [8]); 88% (active) in test [4] (at 50.0 µM). Besides, the growth inhibition in test [5] (setting [7]) was 77% (active); in test [5] (setting [8]), 94% (active); in test [5] (at 50.0 µM), 91.5% (active); in test [6] (setting [7]) it was 83% (active); in test [6] (setting [8]), 98% (active); in test [6] (at 50.0 µM), 90% (active).
Take `O=[N+]([O-])[O][Tl]([c]1ccccc1)[c]1ccccc1`: the growth inhibition in test [1] (setting [7]) is -4%; in test [1] (setting [8]), 41%; in test [1] (at 50.0 µM), 15.3%; in test [2] (setting [7]), -4%; in test [2] (setting [8]) it was 54%; in test [2] (at 50.0 µM), 21.4%. The growth inhibition in test [3] (setting [7]) was -4%; in test [3] (setting [8]), 56%; in test [3] (at 50.0 µM), 49.5%; in test [4] (setting [7]), -4%; in test [4] (setting [8]), 57%; in test [4] (at 50.0 µM) it was 20.4%. The growth inhibition in test [5] (setting [7]) is -3%; in test [5] (setting [8]), 75% (active); in test [5] (at 50.0 µM) it was 51.8%; in test [6] (setting [7]), -3%; in test [6] (setting [8]), 41%; in test [6] (at 50.0 µM) it was 8.3%.
As for `O=C(CBr)Nc1ccccc1Cl`, the growth inhibition in test [1] (setting [7]) is 19%; in test [1] (setting [8]), 99% (active); in test [1] (at 50.0 µM) it was 99.3% (active); in test [2] (setting [7]), -3%; in test [2] (setting [8]) it was 99% (active); in test [2] (at 50.0 µM), 99.5% (active). For the same compound, the growth inhibition in test [3] (setting [7]) is 40%; in test [3] (setting [8]), 98% (active); in test [3] (at 50.0 µM) it was 99.1% (active); in test [4] (setting [7]) it was 20%; in test [4] (setting [8]) it was 99% (active); in test [4] (at 50.0 µM) it was 98.5% (active). For the same compound, the growth inhibition is 23% in test [5] (setting [7]); 99% (active) in test [5] (setting [8]); 99.5% (active) in test [5] (at 50.0 µM); 18% in test [6] (setting [7]); 99% (active) in test [6] (setting [8]); 99.2% (active) in test [6] (at 50.0 µM).
For `CC1=C[n+]2cc(C)ccc2Sc2c1ccc1ccccc21`, the growth inhibition in test [1] (setting [7]) is -2%; in test [1] (setting [8]), 24%; in test [1] (at 50.0 µM), 64.3%; in test [2] (setting [7]) it was 11%; in test [2] (setting [8]), 50%; in test [2] (at 50.0 µM), 74.7% (active). Also, the growth inhibition in test [3] (setting [7]) was -20%; in test [3] (setting [8]), 10%; in test [3] (at 50.0 µM), 80.5% (active); in test [4] (setting [7]), -2%; in test [4] (setting [8]), 4%; in test [4] (at 50.0 µM), 28.8%. In addition, the growth inhibition was 0% in test [5] (setting [7]); 29% in test [5] (setting [8]); 66.9% in test [5] (at 50.0 µM); -1% in test [6] (setting [7]); 30% in test [6] (setting [8]); 79.5% (active) in test [6] (at 50.0 µM).
Turning to `O=c1ccn(C2OC(CO)C(O)C2O)c(=O)[n]1[Hg][c]1ccccc1` (stereo not given), the growth inhibition is 99% (active) in test [1] (setting [7]); 99% (active) in test [1] (setting [8]); 90.8% (active) in test [1] (at 50.0 µM); 100% (active) in test [2] (setting [7]); 99% (active) in test [2] (setting [8]); 89.7% (active) in test [2] (at 50.0 µM). Also, the growth inhibition in test [3] (setting [7]) is 100% (active); in test [3] (setting [8]), 100% (active); in test [3] (at 50.0 µM) it was 85.8% (active); in test [4] (setting [7]), 99% (active); in test [4] (setting [8]) it was 99% (active); in test [4] (at 50.0 µM), 88.3% (active). Further, the growth inhibition is 100% (active) in test [5] (setting [7]); 99% (active) in test [5] (setting [8]); 84.3% (active) in test [5] (at 50.0 µM); 98% (active) in test [6] (setting [7]); 98% (active) in test [6] (setting [8]); 91.8% (active) in test [6] (at 50.0 µM).
